Test results reported in ChEMBL document CHEMBL3433997, “St. Jude Leishmania screening dataset” (2016).

Target: Hexose transporter 1 (Plasmodium falciparum) (UniProt O97467)
Experiment: ST_JUDE_LEISH: Cytotoxicity at 2uM final concentration against transgenic Leishmania Mexicana promastigotes LmPfHT that are glucose transport deficient and complemented with the Plasmodium falciparum hexose transporter. Activity is measured by DNA content using SYBR green in vitro
Assay type: functional

SMILES | inhibition [%]
c1ccc(Oc2cccc(Nc3ccnc4ccccc34)c2)cc1 | 10.4
CCOC(=O)C(CO)NC(=O)c1ccc([N+](=O)[O-])o1 (stereo not drawn) | 2.06
COCCn1c(C)cc(C(=O)CN2C(=O)NC(C)(c3ccc(C(C)(C)C)cc3)C2=O)c1C (stereo not drawn) | 1.07
Cc1ccc(C(=O)c2oc3ccc4c(C)cc(=O)oc4c3c2C)cc1 | -0.13
Cc1cccn2c(=O)c3cc(C(=O)NC(C)c4ccccc4)c(=N)n(CCc4ccccc4)c3nc12 (stereo not drawn) | 16.8
O=c1cc(NCCCNCc2cc3c(Cl)cccc3s2)[nH]c2ccccc12 | -0.8
COC(=O)c1cccc(CNCc2ccc(-c3ccc(-c4nc5ccccc5[nH]4)s3)cc2)c1 | 9.04
COc1ccc(-c2cccc(NC(=O)c3cccc(Cl)c3)c2)cc1CN1CCC(O)CC1 | 6.33
